The entries come from a sample that favours hits as a whole.
AMPAR-TARP mod: modulators of AMPA receptor GluA2-stargazin complexes. HEK293 GluA2+stargazin, membrane potential dye (FDSS), glutamate EC50; hits were called plate by plate, in both directions. 40,000 tested, 3.5% active. calls only at 30 µM. O88602+P19491;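 active = any of four per-well response measures lying three or more SD from its plate-wide compound average, in either direction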
GIRK2 act: Activators of human GIRK2-containing channels; HEK293 GIRK2/NPY4 cells, thallium flux fluorescence; activation (% efficacy), % for hits at 37.5 µM; 34,000 tested, under 10 active; AID 1259324;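 active = primary screen hit, no activity in plain HEK293 cells, and in GIRK2-only cells above 5% efficacy rising with concentration; inactive = the rest, including fluorescent compounds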;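 note: efficacy is normalized control-subtracted fluorescence 15 s after thallium addition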
Target sequence (P48051 whole entry, looked up): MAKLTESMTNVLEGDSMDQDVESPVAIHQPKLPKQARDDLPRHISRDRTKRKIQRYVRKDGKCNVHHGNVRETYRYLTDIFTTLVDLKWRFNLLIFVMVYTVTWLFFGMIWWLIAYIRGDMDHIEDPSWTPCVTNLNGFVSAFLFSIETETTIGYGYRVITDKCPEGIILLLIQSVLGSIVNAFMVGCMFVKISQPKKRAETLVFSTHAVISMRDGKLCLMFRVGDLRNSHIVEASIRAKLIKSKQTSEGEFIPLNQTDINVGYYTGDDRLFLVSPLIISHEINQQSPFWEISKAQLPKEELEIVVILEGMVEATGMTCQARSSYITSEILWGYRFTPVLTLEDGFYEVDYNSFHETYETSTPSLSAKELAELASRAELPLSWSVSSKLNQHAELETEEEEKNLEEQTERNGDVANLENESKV
Active calls of the source: *; i = inactive; nt = no result shown; + = active, no number.

SMILES	AMPAR-TARP mod	GIRK2 act
CCOc1nn(CC)cc1-c1nnc(SCC(=O)N2CCCc3ccccc32)n1C	i	i
Cc1cc(C)c2c(n1)nn1c(N3CCN(Cc4ccccc4)CC3)cc(C)nc21	+	i
O=C(CCCS(=O)(=O)c1ccccc1)Nc1nc(-c2ccc(Br)s2)cs1	+	i
O=C1CN(C(=O)COc2ccccc2Cl)c2ccccc2N1	i	i
CN1C(=O)Cc2cc(NC(=O)/C=C/c3ccccc3)ccc21	+	i
CCOC(=O)NCc1nc2ccccc2n1Cc1c(F)cccc1Cl	i	nt
CCS(=O)(=O)c1cccc(C(=O)N(CCN2CCOCC2)c2nc3ccccc3s2)c1	i	i
CN(C)CCN(C(=O)c1ccn(C)n1)c1nc2ccc(Cl)cc2s1	+	i
O=C(Cn1c(=O)c(CNc2ccccc2)cc2cc3c(cc21)OCCO3)Nc1ccc2c(c1)OCCO2	i	i
CC(C)S(=O)(=O)c1ccc(CC(=O)N2CCC(c3ccsc3)CC2)cc1	+	i
COc1cccc(-n2nnc3c(N4CCN(C(=O)c5ccccc5SC)CC4)ncnc32)c1	i	nt
O=C(O)c1cccnc1SC1CC(=O)N(c2ccc(OC(F)(F)F)cc2)C1=O (stereo not given)	i	nt
Cc1cc(C)c(NC(=O)Cn2nc3n(c(=O)c2=O)CCN3c2ccccc2)c(C)c1	i	i
COC(=O)c1sccc1S(=O)(=O)N(CC(=O)Nc1ccccc1OC)c1ccccc1	i	i
Cc1nn(C2CCS(=O)(=O)C2)c(C)c1CC(=O)Nc1ccc(F)c(Cl)c1 (stereo not given)	i	i
NC(=O)c1ccc(NC(=O)CN2C(=O)c3ccccc3S2(=O)=O)cc1	i	i
N#Cc1nc(-c2ccc(S(=O)(=O)N3CCCCCC3)cc2)oc1NCCCn1ccnc1	+	i
COc1ccc(NC(=O)Cc2ccc(SC)cc2)cc1	i	nt
O=C(c1ccccc1)c1ccc(OCC(O)CN2CCN(c3ccccc3F)CC2)cc1 (stereo not given)	i	i
COc1ccccc1CNC(=O)CSc1ccc(NC(=O)c2ccco2)nn1	i	i
CCOc1ccc(Nc2nc(N3CCOCC3)c3[nH]cnc3n2)cc1	i	i
COc1cccc(NC(=O)NCC2(c3cccs3)CC2)c1	+	i
O=C(NCc1n[nH]c(=O)c2ccccc12)c1ccc(Br)o1	i	i
COc1ccc(CCNC(=O)c2csc(Nc3ccccc3)n2)cc1OC	nt	i
COc1ccc(C(=O)NCCn2ncc3c(N4CCCCCC4)ncnc32)cc1OC	i	i
SMILES	AMPAR-TARP mod	GIRK2 act
COc1cccc2c1OC(c1ccncc1)N1N=C(c3ccc4c(c3)OCO4)CC21 (stereo not given)	i	i
CN1CCN(C(=O)C(=O)Nc2c3c(nn2-c2cccc(Cl)c2)CSC3)CC1	i	i
CN(C)S(=O)(=O)c1ccc(C(=O)NCCCn2nc(-c3ccccc3)ccc2=O)cc1	i	i
O=C1CCCN1c1cccc(NS(=O)(=O)CCc2ccccc2)c1	i	i
Cc1ccc(CNC(=O)c2cc3c(=O)n4ccccc4nc3n(Cc3ccco3)c2=N)cc1	i	i
CCOCC(=O)Nn1cnc2c(cnn2C(C)(C)C)c1=O	+	nt
O=C(NCC1COC2(CCCCC2)O1)c1ccc(C(F)(F)F)cc1 (stereo not given)	i	i
C=CCN1CC(c2nc3ccccc3n2Cc2cccc(C)c2)CC1=O (stereo not given)	+	nt
CCCNC(=O)Cn1nc2c(c1NC(=O)CSc1ccncc1)CSC2	i	i
COC(=O)c1ccsc1NC(=O)CC1Nc2cc(C)c(C)cc2NC1=O (stereo not given)	+	i
CN(Cc1ccco1)S(=O)(=O)c1ccc(C(=O)Nc2ccc(F)cc2F)cc1	i	nt
COc1ccc(Cl)cc1NC(=O)Cn1ncn2nc3c(c2c1=O)CCCC3	+	i
O=c1nc(SCc2ccc([N+](=O)[O-])cc2)c2c(n1CC1CCCO1)CCC2 (stereo not given)	i	i
O=C(NCCc1c[nH]c2ccccc12)c1cc2n(n1)C(C(F)(F)F)CC(c1ccco1)N2 (stereo not given)	+	nt
CC1CC(C)CN(S(=O)(=O)c2c(F)cccc2F)C1 (stereo not given)	+	nt
COc1ccc(OC)c(-c2ccc(=O)n(Cc3ccc(Cl)cc3Cl)n2)c1	i	i
Cc1ccc(S(=O)(=O)N2CCC(C(=O)Nc3ccc4c(c3)C(=O)N(C)C4=O)CC2)cc1	i	i
Cc1ccc(Nc2ccc(NC(=O)c3ccc4c(c3)OCO4)cc2)nn1	i	i
Cc1c(Cl)cccc1S(=O)(=O)NCC(O)c1ccsc1 (stereo not given)	i	i
CCOc1cc(C)ccc1S(=O)(=O)N1CC(C)CC(C)C1 (stereo not given)	+	nt
O=C(NCC1CCN(C(=O)c2ccccc2F)CC1)Nc1cccs1	i	i
CCOc1cn(-c2ccc(F)cc2)nc1C(=O)N1CCCCC1	i	i
